Source: PubChem BioAssay (EPA / NIEHS)
Activity calls are given as the source filed them. Rule for the calls: active = hit-call score of the fitted dose curve at least 0.9, where 1 is the maximum; inactive = score below 0.9.

These compounds were tested on Insulin-like growth factor-binding protein 1 (IGFBP1), IGFBP1 (gene 3484) (assay: LTEA_HepaRG_IGFBP1: Life Technologies and Expression Analysis (LTEA) Assay for Insulin-like growth factor-binding protein 1 (IGFBP1) using HepaRG (AID 2283508)). Conditions: mRNA level, 48 h; actives raise or lower the signal.
Method: LTEA_HepaRG is a cell based, multiplexed-readout assay that uses HepaRG, a human liver cell line, with measurements taken at 48 hours after chemical dosing on a 96-well plate.LTEA_HepaRG_IGFBP1 is one of 102 assay component(s) measured in the LTEA HepaRG cell culture assay. It is a marker of Cell proliferation, survival, death.Data from the assay component LTEA_HepaRG_IGFBP1 was analyzed into 1 endpoint. This assay endpoint, LTEA_HepaRG_IGFBP1, was analyzed with bidirectional fitting relative to DMSO as the negative control and baseline of activity. Using a type of inducible reporter, measures of mRNA induction for gain or loss-of-signal activity can be used to understand regulation of transcription factor activity. To generalize the intended target to other relatable targets, this assay endpoint is annotated to the transporter intended target family, where the subfamily is hormone carrier protein.
A total of 1060 chemcials from the ToxCast library were tested in eight-point concentration-response experiments. Cell culture and cytotoxicity assays were conducted at Thermo Fisher Scientific's Custom Services facility (Madison, WI). A single lot of human HepaRG cells (Thermo Fisher Scientific, Frederick, MD) was used for the cell culture experiments. 96-well format collagen type I coated plates of human HepaRG cells were prepared using established methods. Briefly, cryopreserved HepaRG cells were thawed, plated at a density of approximately 100,000 cells/well in HepaRG Thaw, Plate, and General Purpose media (HPRG770, Thermo Fisher Scientific), and incubated for 48 hours. 0.5% DMSO was selected as vehicle control to balance the requisite need of DMSO in HepaRG cultures to maintain differentiation (for example, baseline metabolism, proportions of hepatocytes vs. cholangiocytes), while enabling further hepatic receptor pathway activation (for example, PXR and CAR) in response to chemical exposure. 48 hours after plating, the culture medium was replaced with HepaRG Serum-Free Incudtion Media. Cells were exposed to each test chemical in duplicate and maintained in CO2 incubators for another 48 hours. Chemical plates were thawed to room temperature and 200x concentrations of treatment groups were prepared. 8-point conentration-reponse curves were made with the highest exposure at 100 uM, followed by half-log dilutions, all in 0.5% DMSO. Each test plate contained variouse controls, induction positive controls (1mM phenobarbital), cytotoxicity positive controls ([…] aflatoxin B1), vehicle controls (0.5% DMSO), and total lysis controls (0.5% DMSO). Cell morphology images were taken using an Essen IncuCyte FLR automated microscope, with six 96-well plates imaged in about 24 minutes. Images were captured and exported and JPEG files. Spent culture media was transfered to black-well plates for the LDH assay, and remaining media was sorted at -80 C for later use. Cells were treated with RLT buffer and frozen until shipped for gene expression analysis. Total RNA was isolated from the cell suspension in 75 uL of Buffer RLT (Qiagen, Germantown, MD 20874) by Quintiles/Expression Analysis (Durham, NC) using a custom isolation procedure. Total RNA from each plate well was transferred to a preamplification plate. Fluidigm's 96.96 Dynamic ArrayTM (Fluidigm, Amsterdam, the Netherlands) technology was used for gene expression analyses by quantitative reverse transcription polymerase chain reaction (qRT-PCR, performed by Quintiles/Expression Analysis, Durham, NC)89. Standard TaqManTM Assays (Applied Biosystems/ThermoFisher Scientific, Foster City, CA) were used to assess the expression of 93 genes selected based on their selectivity and sensitivity to important hepatic receptors known to be modulated by environmental chemicals; importance in human hepatocyte functionality; and hepatotoxicity. […]

Row | Compound | outcome | AC50
1 | Clc1ccc(C(c2ccc(Cl)cc2)C(Cl)(Cl)Cl)cc1 | inactive | –
2 | O=C(O)C1C2CCC(O2)C1C(=O)O (stereo not given) | – | 93.3 µM (active)
3 | O=Cc1ccco1 | inactive | –
4 | CC(O)CCO (stereo not given) | inactive | –
5 | CN(C)[C@@H]1C(=O)C(C(N)=O)=C(O)[C@@]2(O)C(=O)C3=C(O)c4c(O)cccc4[C@@](C)(O)[C@H]3C[C@@H]12 | inactive | –
6 | CC(C)(C)C(O)(CCc1ccc(Cl)cc1)Cn1cncn1 (stereo not given) | – | 50 µM (active)
7 | c1ccc(NNc2ccccc2)cc1 | inactive | –
8 | CCNS(=O)(=O)C(F)(F)C(F)(F)C(F)(F)C(F)(F)C(F)(F)C(F)(F)C(F)(F)C(F)(F)F | inactive | –
9 | CN(C)c1ccccc1 | inactive | –
10 | O=C(Oc1ccc(Br)cc1)N1CCN2CCC1CC2 | inactive | –
11 | CN(C)C(=O)Nc1ccc(Cl)cc1 | inactive | –
12 | [O-][Cl+]O | inactive | –
13 | O=C(N[C@H](c1ccccc1)[C@@H]1CN2CCC1CC2)c1c(Cl)ccc(C(F)(F)F)c1Cl | – | 34.8 µM (active)
14 | CCCCCOC(=O)c1ccccc1C(=O)OCCCCC | inactive | –
15 | Cc1ccc([N+](=O)[O-])cc1 | inactive | –
16 | COC(=O)Nc1nc2ccccc2[nH]1 | inactive | –
17 | OCCCBr | inactive | –
18 | Nc1cc(Cl)cc(C(=O)O)c1Cl | inactive | –
19 | C[N+](C)(C)CC1CO1 (stereo not given) | inactive | –
20 | CCOc1cccc(C2(N3CCN(c4ccccc4)CC3)CCC(C)CC2)c1 (stereo not given) | inactive | –

Row | Compound | outcome | AC50
21 | Nc1ccc(Cl)cc1N | – | 16.1 µM (active)
22 | CCCCCCCCCCCCCN1CC(C)OC(C)C1 (stereo not given) | inactive | –
23 | CCCCC(CC)COC(=O)c1ccc(C(=O)OCC(CC)CCCC)c(C(=O)OCC(CC)CCCC)c1 (stereo not given) | inactive | –
24 | CS(=O)(=O)NC(=O)c1cc(Oc2ccc(C(F)(F)F)cc2Cl)ccc1[N+](=O)[O-] | inactive | –
25 | ClC1=C(Cl)[C@]2(Cl)[C@H]3[C@H]([C@@H]4C=C[C@H]3C4)[C@@]1(Cl)C2(Cl)Cl | inactive | –
26 | Nc1ccc([N+](=O)[O-])cc1 | inactive | –
27 | CCCCOC(=O)c1ccccc1C(=O)OCc1ccccc1 | inactive | –
28 | Cc1ccc(N=C=O)cc1N=C=O | – | 29.4 µM (active)
29 | CO[C@@H]1[C@H](OC(=O)NC(=O)CCl)CC[C@]2(CO2)[C@H]1[C@@]1(C)O[C@@H]1CC=C(C)C | inactive | –
30 | Cc1cccc(N)c1N | – | 22.9 µM (active)
31 | CC(C)(O)c1cnn2c(-c3ccc(F)c(-c4c(F)cccc4C#N)c3)cnc2n1 | inactive | –
32 | OCCCl | inactive | –
33 | CCC12COCN1COC2 | inactive | –
34 | CNC(=O)Oc1cccc2c1OC(C)(C)C2 | inactive | –
35 | Cc1ccc(N)c(N)c1 | inactive | –
36 | c1ccc(N=Nc2ccccc2)cc1 | inactive | –
37 | O=C1CCCO1 | inactive | –
38 | N#CC(Br)(Br)C(N)=O | inactive | –
39 | Oc1ccc2ccc3cccc4ccc1c2c34 | inactive | –
40 | O=P(OCCCl)(OCCCl)OCCCl | inactive | –
